# Experimental data: ChEMBL document CHEMBL1157539, “Thousands of chemical starting points for antimalarial lead identification” (Nature, 2010)
# Key:
# Format in all cases: functional
# Plasmodium falciparum [1] = assay: GSK_TCMDC: Inhibition of Plasmodium falciparum 3D7 in whole red blood cells, using parasite LDH activity as an index of growth. Test compounds present at 2uM
# Plasmodium falciparum [2] = assay: GSK_TCMDC: Inhibition of Plasmodium falciparum Dd2 in whole red blood cells, using parasite LDH activity as an index of growth. Test compounds present at 2uM
# HepG2 = assay: GSK_TCMDC: Percent inhibition of human HepG2 cell line. Test compounds present at 10uM.
Structure (SMILES),Inhibition (Plasmodium falciparum [1]) [%],Inhibition (Plasmodium falciparum [2]) [%],Inhibition (HepG2) [%]
COc1ccc2ncc(Cl)c(NCC3(O)CCC(NCc4ccc5c(n4)NC(=O)CS5)CC3)c2n1.Cl (stereo unspecified),96,31,39
O.O=C1C([N+](=O)[O-])=C(O)c2c(F)cccc21,95,13,9
Cc1noc(C)c1-c1cccc(CNCc2cccc(-c3cccc(-c4nc5cc(C(F)(F)F)ccc5[nH]4)c3)c2)c1.O=C(O)C(F)(F)F,100,95,18
CC(C)Nc1cc(C(=O)N[C@@H](Cc2ccccc2)[C@H](O)CNCc2cccc(C(F)(F)F)c2)c(F)c(N2CCCCS2(=O)=O)c1.O=CO,93,78,0
CS(=O)(=O)Cc1ccc(Nc2ncc(Cl)c(Nc3cccnc3C(N)=O)n2)cc1.Cl,97,97,54
COc1ccccc1C1CCN(C2CCC(NC(=O)/C=C/c3cc(F)cc(F)c3)CC2)CC1 (stereo unspecified),91,15,45
CN1CCN(Cc2cccc(-c3ccc4c(Nc5cc(O)c(Cl)cc5F)ccnc4c3)c2)CC1,100,100,0
CO/C(=C\C=C\c1cc2cc(Cl)c(Cl)cc2[nH]1)C(=O)NCCCN1CCN(C2CCCCC2)CC1,99,97,60
COc1cccc(-c2cc3nc4c(c(NCCCn5ccnc5)n3n2)CCCC4)c1,100,66,10
CCCNCc1ccc(-c2ccc(CN(CCOC)C(=O)CCCOCc3ccccc3)cc2)nc1.O=C(O)C(F)(F)F,93,13,0
CCN(CC)CCN(Cc1ccc(-c2ccc(C(F)(F)F)cc2)cc1)C(=O)Cn1c(SCc2ccc(F)cc2)nc(=O)c2ccccc21.O=C(O)C(O)C(O)C(=O)O,98,48,47
CCOc1cc(C(=O)Nc2ccc(-c3nc4ccccc4[nH]3)cc2)cc(OCC)c1OCC,100,94,42
CN1CCN(CC(=O)Nc2ccc(-c3ccc(-c4nc5cc(C(F)(F)F)ccc5[nH]4)cc3)cc2)CC1,100,98,43
CC(CN1CCN(C)CC1)C(=O)Nc1ccc(-c2cccc(-c3nc4cc(F)ccc4[nH]3)c2)cc1 (stereo unspecified),100,99,8
O=[N+]([O-])c1cccc(NC(=S)N2CCCN(Cc3ccc(F)cc3F)CC2)c1,99,98,5
CC(C)c1ccc(CN2CCC(CNC(=O)c3cc(-c4ccc(N(C)C)cc4)cs3)C2)cc1.O=C(O)C(F)(F)F (stereo unspecified),83,32,36
CC1CN(c2cnn(C/C=C/c3ccc(NC(=O)c4ccc(Cl)cc4)cc3)c(=O)c2Cl)CC(C)N1.O=C(O)C(F)(F)F (stereo unspecified),88,82,25
FC(F)(F)c1cccc(Nc2nc(-c3ccccc3)nc3ncccc23)c1,97,97,17
CCCCCCCC1CC(CC(=O)Nc2ccnc3ccc(OC)cc23)CN1C(=O)OC(C)(C)C (stereo unspecified),100,34,1
COc1nc2c(CCN3CCC(NCc4ccc5c(c4)NC(=O)CO5)CC3)c(Cl)cnc2cc1F.Cl,99,21,15
CN1CCCN(Cc2ccc(-c3cccc(NC(=O)c4cccc(C#N)c4)c3)cc2)CC1.O=C(O)C(F)(F)F,100,64,17

Structure (SMILES),Inhibition (Plasmodium falciparum [1]) [%],Inhibition (Plasmodium falciparum [2]) [%],Inhibition (HepG2) [%]
CCOc1ccc(C(=O)Nc2cc3c(c(C(F)(F)F)c2)CCNC3)cc1Cl.Cl,91,1,4
Cn1cc(C2CCN(CCCCNC(=O)c3sc(-c4ccc(C(F)(F)F)cc4)nc3CO)CC2)c2ccccc21,95,15,46
CC(=O)Nc1cccc(NC(=O)CSc2ccc(-c3nc4ccccc4[nH]3)cn2)c1,97,73,22
O=C(Nc1cccc(-c2ccc(-c3nc4ccccc4[nH]3)cc2)c1)c1csnn1,91,21,31
N#Cc1c(-c2ccccc2)cn2c1[nH]c(=O)c1ccccc12,92,95,0
COc1ccc(NC(=O)/C=C/c2ccccc2Cl)cc1OCCN1CCN(c2ccncc2)CC1,100,52,7
CN1CCC(NCc2ccc(S(=O)(=O)Nc3ccc(Oc4cccc(Cl)c4)cc3)cc2)CC1.O=C(O)C(F)(F)F,99,5,47
O=C1SC(S)=NC1=CNCCCCCCO,91,1,7
CCCCOc1c(CCC)cc(Cc2cnc(N)nc2N)cc1CCC.Cl,97,0,27
CN1CCN(c2ccnc3ccc(NC(=O)Nc4ccc(Cl)cc4)cc23)CC1,100,99,11
COc1cc(NCCCNCc2cn(Cc3cc(Br)cc(Br)c3)c3ccccc23)nc2ccccc12,100,85,99
Cc1cc2cc(NC(=O)Nc3ccnc4ccccc34)ccc2n1C.Cl,90,33,17
CCc1nn2c(Nc3ccncc3)cc(C)nc2c1-c1ccccc1,100,98,4
CN(C)Cc1ccc(-c2ccc3c(Nc4ccc(Oc5ccccc5)cc4)ccnc3c2)o1,100,100,10
CCCc1cc(Cc2cnc(N)nc2N)cc(CCC)c1OCCCC(=O)OCC,94,0,0
Nc1oc2c(CN3CCCCCC3)c(O)ccc2c(=O)c1-c1nc2ccccc2s1,100,99,12
CC(C)(C)c1ccc(OC(=O)c2ccc(NC(=O)N[C@@H](Cc3ccc(O)cc3)C(=O)NC3CCN(Cc4ccc(O)cc4)C3)cc2)cc1.O=C(O)C(F)(F)F (stereo partly specified),92,67,0
COc1ccc(CNCc2ccc(F)cc2)cc1-c1ccc(S(=O)(=O)NCCN2CCCC2)c(C)c1.O=C(O)C(F)(F)F,98,56,55
CC(C)C(C(=O)n1ncc2c3c(N)nc(N)nc3ccc21)C(C)C,98,8,67
CC(C)CNCc1cccc(-c2ccc(CN(C(=O)NCCc3ccccc3)C3CCN(Cc4ccccc4)CC3)cc2)c1.O=C(O)C(F)(F)F,98,47,99
COCCNCc1cccc(-c2ccc3nccc(Nc4cc(O)ccc4C)c3c2)c1,100,92,0

Structure (SMILES),Inhibition (Plasmodium falciparum [1]) [%],Inhibition (Plasmodium falciparum [2]) [%],Inhibition (HepG2) [%]
Cc1cccc2nc(-c3ccc(-c4ccc(NC(=O)C(C)CN(C)C)cc4)cc3)[nH]c12 (stereo unspecified),99,99,18
Nc1nc(F)nc2nc[nH]c12,89,25,78
Oc1ccc(C=NNC(S)=Nc2cccc3ccccc23)c(O)c1,89,72,8
CN1CCC(c2c[nH]c3ccc(NC(=O)Nc4ccc(-c5ccncc5)c(Cl)c4Cl)cc23)CC1,100,19,27
Cc1cccc2nc(C3CCN(CC4CCN(C(=O)/C=C/c5ccc(Cl)c(Cl)c5)CC4)CC3)[nH]c12,100,79,46
CC(C)CNc1c2c(nc3cnn(-c4c5c(nc6cn[nH]c46)CCCC5)c13)CCCC2,100,0,7
CC(C)n1c(C2CCN(CC3CCN(C(=O)/C=C/c4ccc(Cl)c(Cl)c4)CC3)CC2)nc2ccccc21,94,7,36
CC(=O)NC1=NC(C)(C)N(OCc2ccc(Cl)c(Cl)c2)C(NC(C)=O)=N1,94,97,68
CN(C)CCCN(C)c1cccc2c1nc(-c1cccnc1)n2CCNCc1ccccc1.O=C(O)C(F)(F)F,89,88,4
COc1cc2nc(N3CCC(CNC(=O)c4ccc(-c5ccc(Cl)cc5)cc4)CC3)nc(N)c2cc1OC,100,100,99
N[C@@H](Cc1cc(I)c(Oc2ccc(O)c(Cl)c2)c(I)c1)C(=O)O,96,0,0
Cc1cc(O)c(-c2ccc(Sc3ccc(Cl)cc3)cc2)c(C)n1,92,84,0
CC(=O)Nc1ccc(Nc2cc(C)nc(Nc3ccc(NC(C)=O)cc3)n2)cc1,99,65,4
COc1ccc(C(=O)CCC(=O)N(Cc2ccc(-c3ccc(CNCCc4ccc(S(C)(=O)=O)cc4)cn3)cc2)C2CCN(Cc3ccccc3)CC2)cc1F.O=C(O)C(F)(F)F,99,72,20
COc1ccccc1C(C)NCC(=O)Nc1cc(C(F)(F)F)ccc1Cl (stereo unspecified),97,85,4
COCCNC(=O)c1ccc(OC2CCN(Cc3ccc(F)c(F)c3)CC2)c(Cl)c1,88,73,8
Cc1cccc2nc(-c3ccc(-c4ccc(CN5CCN(CCC#N)CC5)cc4)cc3)[nH]c12.O=C(O)C(F)(F)F,91,27,48
CCc1n[nH]c(C(=O)Nc2cccc(N3CCCC3)c2)c1C,81,52,15
Oc1cc(Nc2ccnc3cc(I)ccc23)c(F)cc1Cl,92,77,0
O=c1cc(NCCCNCc2cc(Br)ccc2F)[nH]c2ccccc12,95,14,0
